In PubChem BioAssay (NCATS):
Results filed as inconclusive are left out. The source made the active and inactive calls. Calls come from the whole dose curve; as a rule, active = well fitted inhibition curve with a large enough effect; inconclusive = small, poorly fitted or top-dose-only effect; inactive = flat fitted curve, though single readings scatter.

Assays:
Assay in all cases: qHTS profiling for inhibitors of Plasmodium falciparum proliferation (AID 504749); note: nearly all actives have a fitted effect of over 60% in size
CP238 = settings: P. falciparum in erythrocytes, SYBR Green DNA, 72 h; series mostly up to 28.7 µM
Outline: (§1)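 SYBR Green fluorescence of parasite DNA, read after lysis and overnight dark incubation, measured growth over 72 h in erythrocyte culture at 0.3% parasitemia and 2.5% hematocrit. Data normalised to DMSO and 0.29 uM artemisinin, with plate-drift correction.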

CP247 = settings: P. falciparum in erythrocytes, SYBR Green DNA, 72 h; series mostly up to 28.7 µM
Outline: as §1

CP250 = settings: P. falciparum in erythrocytes, SYBR Green DNA, 72 h; series mostly up to 12.8 µM
Outline: as §1

CP252 = settings: P. falciparum in erythrocytes, SYBR Green DNA, 72 h; series mostly up to 12.8 µM
Outline: as §1

CP256 = settings: P. falciparum in erythrocytes, SYBR Green DNA, 72 h; series mostly up to 28.7 µM
Outline: as §1

CP262 = settings: P. falciparum in erythrocytes, SYBR Green DNA, 72 h; series mostly up to 28.7 µM
Outline: as §1

CP268 = settings: P. falciparum in erythrocytes, SYBR Green DNA, 72 h; series mostly up to 28.7 µM
Outline: as §1

CP269 = settings: P. falciparum in erythrocytes, SYBR Green DNA, 72 h; series mostly up to 28.7 µM
Outline: as §1

CP286 = settings: P. falciparum in erythrocytes, SYBR Green DNA, 72 h; series mostly up to 28.7 µM
Outline: as §1

CP291 = settings: P. falciparum in erythrocytes, SYBR Green DNA, 72 h; series mostly up to 28.7 µM
Outline: as §1

CP297 = settings: P. falciparum in erythrocytes, SYBR Green DNA, 72 h; series mostly up to 28.7 µM
Outline: as §1

CP305 = settings: P. falciparum in erythrocytes, SYBR Green DNA, 72 h; series mostly up to 28.7 µM
Outline: as §1

CP315 = settings: P. falciparum in erythrocytes, SYBR Green DNA, 72 h; series mostly up to 28.7 µM
Outline: as §1

CP325 = settings: P. falciparum in erythrocytes, SYBR Green DNA, 72 h; series mostly up to 28.7 µM
Outline: as §1

CP329 = settings: P. falciparum in erythrocytes, SYBR Green DNA, 72 h; series mostly up to 28.7 µM
Outline: as §1

DFO2036 = settings: P. falciparum in erythrocytes, SYBR Green DNA, 72 h; series mostly up to 28.7 µM
Outline: as §1

DIV17 = settings: P. falciparum in erythrocytes, SYBR Green DNA, 72 h; series mostly up to 28.7 µM
Outline: as §1

DIV30 = settings: P. falciparum in erythrocytes, SYBR Green DNA, 72 h; series mostly up to 28.7 µM
Outline: as §1

Dd2 = settings: P. falciparum in erythrocytes, SYBR Green DNA, 72 h; series mostly up to 28.7 µM
Outline: as §1

FAB9 = settings: P. falciparum in erythrocytes, SYBR Green DNA, 72 h; series mostly up to 28.7 µM
Outline: as §1

HB3 = settings: P. falciparum in erythrocytes, SYBR Green DNA, 72 h; series mostly up to 28.7 µM
Outline: as §1

ICS = settings: P. falciparum in erythrocytes, SYBR Green DNA, 72 h; series mostly up to 28.7 µM
Outline: as §1

JCK = settings: P. falciparum in erythrocytes, SYBR Green DNA, 72 h; series mostly up to 28.7 µM
Outline: as §1

N140 = settings: P. falciparum in erythrocytes, SYBR Green DNA, 72 h; series mostly up to 28.7 µM
Outline: as §1

P93_24 = settings: P. falciparum in erythrocytes, SYBR Green DNA, 72 h; series mostly up to 28.7 µM
Outline: as §1

P94_40 = settings: P. falciparum in erythrocytes, SYBR Green DNA, 72 h; series mostly up to 28.7 µM
Outline: as §1

PC15 = settings: P. falciparum in erythrocytes, SYBR Green DNA, 72 h; series mostly up to 28.7 µM
Outline: as §1

SC27B = settings: P. falciparum in erythrocytes, SYBR Green DNA, 72 h; series mostly up to 28.7 µM
Outline: as §1

TAB113 = settings: P. falciparum in erythrocytes, SYBR Green DNA, 72 h; series mostly up to 28.7 µM
Outline: as §1

W2 = settings: P. falciparum in erythrocytes, SYBR Green DNA, 72 h; series mostly up to 12.8 µM
Outline: as §1

Measured: Potency
Potency is the fitted concentration of half-maximal effect.

CC(=O)OC1C[C@H](O[C@@H]2C(O)C[C@H](O[C@@H]3C(O)C[C@@H](OC4CC[C@]5(C)C(CCC6C5CC(O)[C@@]5(C)C(C7=CC(=O)OC7)CC[C@@]65O)C4)OC3C)OC2C)O[C@H](C)[C@H]1O[C@H]1OC(CO)C(O)C(O)C1O (stereo not given in full)
active: DIV17 13.5 µM | HB3 12.6 µM | ICS 5.62 µM | P93_24 12.6 µM | PC15 5.01 µM | W2 13.5 µM
inactive: all other assays above
